# PubChem BioAssay (NCATS)
# Results filed as inconclusive are left out. Activity calls are given as the source filed them. Calls follow the shape of the dose curve; as a rule, active = well fitted cell-killing curve with a large enough effect; inconclusive = small, poorly fitted or top-dose-only effect, or effect the other way; inactive = no such curve, though single readings can be large or run the other way.
# Assay: qHTS of pediatric cancer cell lines to identify multiple opportunities for drug repurposing: Confirmatory screen for Saos-2 cells (AID 1347127); also: nearly all actives have a fitted effect of over 60% in size
# Conditions: Saos-2 osteosarcoma cell viability; series mostly up to 45.9 µM; activity change, negative = cytotoxic: at the top concentration
# Description: Drug repurposing or repositioning has been offered as a strategy for drug development in oncology programs. This approach has special potential for childhood cancers and other rare or orphan diseases, where the expected return on new drug development has been a disincentive to pharmaceuticals.
# In this project we exploit the poly-pharmacology of drugs to discover new indications via phenotypic screening of a panel of 19 well-characterized cell lines derived from solid tumors seen in children and adolescents. The goal is to identify approved drugs with previously unrecognized anticancer properties that has the potential to reveal new mechanisms and biological processes involved in carcinogenesis or drug resistance. We employed a titration-based paradigm (quantitative high-throughput screening or qHTS), where all compounds were tested at multiple concentrations for their effect on cell viability. Concentration-response curves (CRCs) were derived directly from the primary screen, and both potency and efficacy values were used to identify compounds with robust bioactivity profiles. We screened the NIH Chemical Genomics Center (NCGC) Pharmaceutical Collection (NPC) and Mechanism Interrogation Plate (MIPE) small molecule collections of approved and investigational compounds against these cell lines; and measured metabolically active cells after 48 hours of compound treatment as a proxy for cell viability.
# Assay Submitter: Nathalia J. Martinez, National Center for Advancing Translational Sciences, National Institutes of Health, Rockville, MD, USA; email: natalia.martinez@nih.gov
# [1] Shen, M et al. Quantitative high-throughput phenotypic screening of pediatric cancer cell lines identifies multiple opportunities for drug repurposing. Oncotarget 2017 Dec 19;9(4):4758-4772. PMID 29435139.
# The cells were obtained from University of North Carolina (UNC), Pediatric Preclinical Testing Program (PPT), and Coriell Institute (CI).
# qHTS cell viability assay:
# Cells were assayed in growth media at a density of 500-1,000 cells/well. Five microliters of cells were dispensed into 1,536-well, white, solid-bottom, TC-treated plates (Greiner Bio One) using a multidrop dispenser and incubated at 37 degrees C, 5% CO2, under a humidified atmosphere for 5 hours. Twenty-three nanoliters of compounds and controls (neutral control DMSO or positive control bortezomib at final concentration of 2.3 µM) were subsequently transferred by Kalypsys pintool. For primary screens, the MIPE collection was tested at 11-point dilutions (final concentrations range from 0.78 nM to 46 µM) and the NPC collection at 8-point dilutions (final concentrations range from 0.59 nM to 46 µM). Compounds tested in follow-up screens were assayed at 11-point dilutions. Cells were incubated for 48 hours, followed by addition of 3 µL of CellTiter-Glo (Promega). After a 15 min incubation at room temperature, samples were analyzed for luminescence intensity using a ViewLux High-throughput CCD imager equipped with clear filters.
# Potency is read from the fitted curve at half-maximal effect.
Structure (SMILES),"activity change, negative = cytotoxic",Potency,outcome
CC1(C)O[C@@H]2C[C@H]3[C@@H]4CCC5=CC(=O)CC[C@]5(C)[C@@]4(F)[C@@H](O)C[C@]3(C)[C@]2(C(=O)CCl)O1,-1.73% (inactive),–,–
CC(=O)OCC(=O)[C@@]1(OC(C)=O)[C@@H](C)C[C@H]2[C@@H]3C[C@H](F)C4=CC(=O)C=C[C@]4(C)[C@@]3(F)[C@@H](O)C[C@@]21C,4.46% (inactive),–,–
CCCCCCC[N+](CC)(CC)CCCCc1ccc(Cl)cc1,–,11.7 µM (active),–
O=C(CCCN1CCC(O)(c2ccc(Br)cc2)CC1)c1ccc(F)cc1,-11.4% (inactive),–,–
COc1cc(C=C2CCC/C(=C\c3ccc(O)c(OC)c3)C2=O)ccc1O,–,11.7 µM (active),–
NC(=O)CC[C@@H]1NC(=O)[C@H](Cc2ccccc2)NC(=O)[C@H](Cc2ccc(O)cc2)NC(=O)CCSSC[C@@H](C(=O)N2CCC[C@H]2C(=O)N[C@@H](CCCN=C(N)N)C(=O)NCC(N)=O)NC(=O)[C@H](CC(N)=O)NC1=O,0.366% (inactive),–,–
CC1(C)O[C@@H]2C[C@H]3[C@@H]4C[C@H](F)C5=CC(=O)CC[C@]5(C)[C@H]4[C@@H](O)C[C@]3(C)[C@]2(C(=O)CO)O1,8.9% (inactive),–,–
CC(=O)Oc1ccc(C(c2ccc(OC(C)=O)cc2)c2ccccn2)cc1,2.4% (inactive),–,–
C=C1C[C@H]2[C@@H]3C=C(C)C4=CC(=O)CC[C@]4(C)[C@H]3CC[C@]2(C)[C@@]1(OC(C)=O)C(C)=O,-0.346% (inactive),–,–
CCC(C(=O)OCCN(CC)CC)c1ccccc1 (configuration not stated),1.7% (inactive),–,–
CN(C)/N=N/c1nc[nH]c1C(N)=O,9.33% (inactive),–,–
C[C@]12C=CC(=O)C=C1CC[C@@H]1[C@@H]2[C@@H](O)C[C@@]2(C)[C@H]1CC[C@]2(O)C(=O)CO,-9.63% (inactive),–,–
C[C@]12CCC(=O)C=C1CC[C@H]1[C@@H]3CC[C@](O)(C(=O)CO)[C@@]3(C)C[C@H](O)[C@@]12F,-2.17% (inactive),–,–
COCc1c(C(C)C)nc(C(C)C)c(/C=C/[C@@H](O)C[C@@H](O)CC(=O)O)c1-c1ccc(F)cc1,–,0.0657 µM (active),–
Oc1ccc(O)cc1,14.8% (inactive),–,–
C[C@@H]1C[C@H]2[C@@H]3CCC4=CC(=O)C=C[C@]4(C)[C@@]3(F)[C@@H](O)C[C@]2(C)[C@H]1C(=O)CO,26% (inactive),–,–
C[C@H]1C[C@H]2[C@@H]3CCC4=CC(=O)C=C[C@]4(C)[C@@]3(Cl)[C@@H](O)C[C@]2(C)[C@@]1(O)C(=O)CO,–,–,inactive
OC[C@H]1O[C@@H](n2cnc3c(=S)nc[nH]c32)[C@H](O)[C@@H]1O,–,4.65 µM (active),–
CC(=O)OCC(=O)[C@@]12N=C(C)O[C@@H]1C[C@H]1[C@@H]3CCC4=CC(=O)C=C[C@]4(C)[C@H]3[C@@H](O)C[C@@]12C,–,0.737 µM (active),–
CCCCC(CC)CN=C(N)NC(N)=NCCCCCCN=C(N)NC(N)=NCC(CC)CCCC (configuration not stated),–,16.5 µM (active),–
NC(CO)(CO)CO,24.5% (inactive),–,–
CC(=O)O[C@]1(C(C)=O)CC[C@H]2[C@@H]3C[C@H](C)C4=CC(=O)CC[C@]4(C)[C@H]3CC[C@@]21C,-7.27% (inactive),–,–
